# Calls of active or inactive are those of the source. How the source made its calls: active means hit-call score of the fitted dose curve at least 0.9, where 1 is the maximum; inactive means score below 0.9.
# Tests used:
# [1] = ATG_CRE_CIS: Attagene CIS-FACTORIAL HepG2 Assay for human cAMP Responsive Element (CRE) binding protein 3 (AID 2282926); conditions: HepG2 CRE cis-reporter, Attagene multiplexed mRNA; actives raise or lower the signal
# Outline: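 HepG2 cells transiently transfected with cis-element-driven multiple reporter transcription units; CRE reporter mRNA measured 24 h after dosing by RT-PCR, 6-FAM labelling, HpaI digestion and capillary electrophoresis. Bidirectional fit versus DMSO baseline.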
# [2] = biological target: CCAAT/enhancer-binding protein beta (Homo sapiens) (UniProt P17676); test: ATG_C_EBP_CIS: Attagene CIS-FACTORIAL HepG2 Assay for human CCAAT/Enhancer Binding Protein (C/EBP) beta (AID 2282927); conditions: HepG2 Attagene cis-factorial transcription factor reporter; actives raise or lower the signal
# CCAAT/enhancer-binding protein beta (Homo sapiens), sequence (P17676 whole entry, looked up): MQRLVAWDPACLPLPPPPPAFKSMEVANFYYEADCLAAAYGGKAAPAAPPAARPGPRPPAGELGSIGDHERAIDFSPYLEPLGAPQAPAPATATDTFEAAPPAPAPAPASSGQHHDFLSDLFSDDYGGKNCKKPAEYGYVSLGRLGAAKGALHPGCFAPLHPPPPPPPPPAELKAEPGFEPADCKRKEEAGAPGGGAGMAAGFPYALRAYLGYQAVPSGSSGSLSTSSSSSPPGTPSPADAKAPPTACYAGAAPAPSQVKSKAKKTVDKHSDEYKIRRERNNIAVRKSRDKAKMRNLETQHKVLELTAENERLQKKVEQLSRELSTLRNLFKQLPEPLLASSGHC
# Outline: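 RT-PCR/capillary electrophoresis fluorescence of reporter mRNA, 24 h post-dose, in HepG2 cells carrying transfected cis-promoter reporter units. Bidirectional curve fitting against DMSO baseline captures gain or loss of signal.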
# [3] = ATG_CMV_CIS: Attagene CIS-FACTORIAL HepG2 Assay for human CMV (Internal Marker) (AID 2282928); conditions: HepG2 CMV promoter reporter, transcription factor profiling; actives raise or lower the signal;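 further: endpoint acts as a background internal control marker rather than a target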
# Outline: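 Cell system: HepG2, transiently transfected multiple reporter units under cis promoters. Exposure: 24 h. Detection: RT-PCR, FAM labeling, HpaI digestion, capillary electrophoresis. Analysis: bidirectional, DMSO baseline.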
# [4] = ATG_AP_2_CIS: Attagene CIS-FACTORIAL HepG2 Assay for human Activator Protein 2 (AP-2) (AID 2282932); conditions: HepG2 AP-2 cis-reporter, Attagene transcription factor profiling; actives raise or lower the signal
# Outline: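 HepG2 cells were transiently transfected with multiple cis-promoter reporter transcription units and dosed for 24 h. Reporter mRNA was measured by RT-PCR with capillary electrophoresis fluorescence; bidirectional fits relative to DMSO baseline.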
# [5] = ATG_BRE_CIS: Attagene CIS-FACTORIAL HepG2 Assay for human Bone Morphogenetic Protein (BMP) Response Element (BRE) (AID 2282933); conditions: HepG2 BMP response element reporter, Attagene transcription factor profiling; actives raise or lower the signal
# Outline: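 Gain- or loss-of-signal was derived by bidirectional fitting against DMSO controls. The signal came from reporter mRNA, measured by RT-PCR and capillary electrophoresis, in HepG2 cells transiently carrying multiple reporter units and dosed for 24 h.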
# [6] = biological target: Transcription factor E2F1 (Homo sapiens) (UniProt Q01094); test: ATG_E2F_CIS: Attagene CIS-FACTORIAL HepG2 Assay for human E2F Transcription Factor 1 (AID 2282935); conditions: HepG2 Attagene cis-reporter, E2F reporter RNA transcripts; actives raise or lower the signal
# Transcription factor E2F1 (Homo sapiens), sequence (Q01094 whole entry, looked up): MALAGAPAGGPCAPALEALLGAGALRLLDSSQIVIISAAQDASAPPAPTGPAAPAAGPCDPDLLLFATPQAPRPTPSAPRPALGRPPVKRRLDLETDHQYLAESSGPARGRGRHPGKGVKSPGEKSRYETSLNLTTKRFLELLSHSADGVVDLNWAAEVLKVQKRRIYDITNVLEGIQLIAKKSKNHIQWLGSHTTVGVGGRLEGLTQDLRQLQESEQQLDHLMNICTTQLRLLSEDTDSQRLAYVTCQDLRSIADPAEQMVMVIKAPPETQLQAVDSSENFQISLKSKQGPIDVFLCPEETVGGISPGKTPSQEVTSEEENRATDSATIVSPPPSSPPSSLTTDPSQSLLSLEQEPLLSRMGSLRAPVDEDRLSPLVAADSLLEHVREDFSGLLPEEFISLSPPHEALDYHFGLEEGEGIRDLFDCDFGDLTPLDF
# Outline: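 HepG2 cells transiently transfected with multiplexed cis-element reporter units, dosed for 24 h. Reporter mRNA measured by RT-PCR, 6-FAM primer-extension labeling, HpaI digestion and capillary electrophoresis; bidirectional fit versus DMSO baseline.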
# [7] = ATG_E_Box_CIS: Attagene CIS-FACTORIAL HepG2 Assay for human Enhancer Box (E-box) (AID 2282936); conditions: HepG2 E-box cis-reporter transcription, actives raise or lower the signal
# Outline: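 HepG2 cells transiently transfected with multiplexed cis-element reporter units sensing endogenous transcription factor activity; 24 h compound exposure. Reporter mRNA measured by RT-PCR, 6-FAM primer extension, HpaI digestion and capillary electrophoresis; bidirectional fit versus DMSO.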
# [8] = ATG_M_61_CIS: Attagene CIS-FACTORIAL HepG2 Assay for M61 Transcription Factor (Internal Marker) (AID 2282937); conditions: HepG2 Attagene CIS-FACTORIAL M61 internal marker reporter; actives raise or lower the signal
# Outline: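 Cells were transfected with reporter units under cis-regulatory promoters, treated with chemicals for 24 h, then lysed for RNA. Reporter transcripts were quantified by RT-PCR and capillary electrophoresis, and activity was fitted bidirectionally against DMSO.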
# [9] = ATG_EGR_CIS: Attagene CIS-FACTORIAL HepG2 Assay for human Early Growth Response 1 (EGR1) (AID 2282938); conditions: HepG2 Attagene CIS-FACTORIAL EGR reporter mRNA; actives raise or lower the signal
# Outline: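 Endogenous TF activity in HepG2 liver cells was gauged through cis-promoter reporter constructs transiently transfected. After 24 h dosing, reporter mRNA was quantified by RT-PCR and capillary electrophoresis, and curves fitted in both directions versus DMSO.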
# [10] = ATG_Ets_CIS: Attagene CIS-FACTORIAL HepG2 Assay for human Erythroblast Transformation Specific (ETS) (AID 2282941); conditions: HepG2 ETS cis-reporter transcription, actives raise or lower the signal
# Outline: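 After transient cis-reporter transfection, HepG2 cells receive test chemical for 24 h. Reporter mRNA levels, measured by RT-PCR and capillary electrophoresis fluorescence, are analysed bidirectionally relative to the DMSO baseline.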
# [11] = ATG_FoxO_CIS: Attagene CIS-FACTORIAL HepG2 Assay for human Forkhead box O (FoxO) (AID 2282943); conditions: HepG2 Attagene cis-reporter, FoxO element, mRNA; actives raise or lower the signal
# Outline: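 HepG2 cells transiently transfected with cis-promoter-driven multiple reporter transcription units; 24 h after chemical dosing, reporter mRNA quantified by RT-PCR, fluorescent primer extension, HpaI digestion and capillary electrophoresis. Bidirectional fitting versus DMSO baseline.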
# [12] = ATG_GLI_CIS: Attagene CIS-FACTORIAL HepG2 Assay for human Zinc Finger Protein GLI1 (AID 2282945); conditions: HepG2, Attagene cis-factorial reporter mRNA, GLI element; actives raise or lower the signal
# Outline: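 HepG2 cells transiently transfected with cis-promoter multiplexed reporter units report endogenous transcription factor activity. After 24 h chemical exposure, reporter mRNA was quantified by RT-PCR, 6-FAM labelling, HpaI digestion and capillary electrophoresis, with bidirectional fitting against DMSO.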
# [13] = ATG_ISRE_CIS: Attagene CIS-FACTORIAL HepG2 Assay for human Interferon Regulatory Factor 1 (IRF1) binding to an Interferon-Stimulated Response Element (ISRE) (AID 2282948); conditions: HepG2 ISRE cis-reporter (Attagene), mRNA transcription readout; actives raise or lower the signal
# Outline: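 Quantitation relies on labelled RT-PCR fragments separated by capillary electrophoresis. Human HepG2 cells bearing cis-promoter reporter constructs were treated 24 h; DMSO served as baseline for bidirectional fitting.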
# [14] = ATG_M_32_CIS: Attagene CIS-FACTORIAL HepG2 Assay for M32 Transcription Factor (Internal Marker) (AID 2282949); conditions: HepG2 Attagene cis-factorial M32 reporter, mRNA; actives raise or lower the signal;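 further: background control marker of the multiplexed CIS panel rather than a real target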
# Outline: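 Internal background marker read-out: RT-PCR/capillary electrophoresis fluorescence of reporter transcripts from transiently transfected HepG2 cells after 24 h chemical exposure. Activity fitted bidirectionally relative to DMSO negative control.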
# [15] = ATG_M_06_CIS: Attagene CIS-FACTORIAL HepG2 Assay for M06 Transcription Factor (Internal Marker) (AID 2282950); conditions: HepG2 Attagene CIS-FACTORIAL M06 internal marker reporter; actives raise or lower the signal
# Outline: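 Fluorescence-labelled RT-PCR products from cis-promoter reporter units, cut with HpaI and resolved by capillary electrophoresis, give the signal. Cells are human HepG2, dosed for 24 h. Serves as background control, fitted relative to DMSO.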
# [16] = ATG_MRE_CIS: Attagene CIS-FACTORIAL HepG2 Assay for human Metal Responsive Element (MRE) (AID 2282954); conditions: HepG2 MRE cis-reporter transcription, Attagene multiplex; actives raise or lower the signal
# Outline: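 HepG2 cells transiently transfected with multiple cis-element reporter units measure endogenous MTF1-driven transcription. After 24 h compound exposure, reporter mRNA is quantified by RT-PCR with 6-FAM labelling, HpaI digestion and capillary electrophoresis; bidirectional fits versus DMSO.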
# [17] = ATG_PXRE_CIS: Attagene CIS-FACTORIAL HepG2 Assay for human Pregnane X Receptor Element (PXRE) (AID 2282957); conditions: HepG2 Attagene CIS-FACTORIAL PXRE reporter, mRNA; actives raise or lower the signal
# Outline: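 HepG2 cells transiently transfected with cis-element-driven multiplexed reporter units; after 24 h chemical exposure, reporter mRNA measured by RT-PCR, 6-FAM labelling, HpaI digestion and capillary electrophoresis. Bidirectional fitting relative to DMSO.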
# [18] = ATG_Sox_CIS: Attagene CIS-FACTORIAL HepG2 Assay for human SRY-box transcription factor (SOX) (AID 2282960); conditions: HepG2 Attagene cis-factorial SOX reporter, mRNA; actives raise or lower the signal
# Outline: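 Transient MRTU transfection of HepG2; 24 h compound incubation; TriZol RNA, oligo(dT) RT, PCR, 6-FAM primer extension, HpaI cut, CE. Bidirectional fit, DMSO = baseline.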
# [19] = biological target: Transcription factor Sp1 (Homo sapiens) (UniProt P08047); test: ATG_Sp1_CIS: Attagene CIS-FACTORIAL HepG2 Assay for human Specificity Protein 1 (Sp1) (AID 2282961); conditions: HepG2 Sp1 cis-reporter transcription, actives raise or lower the signal
# Transcription factor Sp1 (Homo sapiens), sequence (P08047 whole entry, looked up): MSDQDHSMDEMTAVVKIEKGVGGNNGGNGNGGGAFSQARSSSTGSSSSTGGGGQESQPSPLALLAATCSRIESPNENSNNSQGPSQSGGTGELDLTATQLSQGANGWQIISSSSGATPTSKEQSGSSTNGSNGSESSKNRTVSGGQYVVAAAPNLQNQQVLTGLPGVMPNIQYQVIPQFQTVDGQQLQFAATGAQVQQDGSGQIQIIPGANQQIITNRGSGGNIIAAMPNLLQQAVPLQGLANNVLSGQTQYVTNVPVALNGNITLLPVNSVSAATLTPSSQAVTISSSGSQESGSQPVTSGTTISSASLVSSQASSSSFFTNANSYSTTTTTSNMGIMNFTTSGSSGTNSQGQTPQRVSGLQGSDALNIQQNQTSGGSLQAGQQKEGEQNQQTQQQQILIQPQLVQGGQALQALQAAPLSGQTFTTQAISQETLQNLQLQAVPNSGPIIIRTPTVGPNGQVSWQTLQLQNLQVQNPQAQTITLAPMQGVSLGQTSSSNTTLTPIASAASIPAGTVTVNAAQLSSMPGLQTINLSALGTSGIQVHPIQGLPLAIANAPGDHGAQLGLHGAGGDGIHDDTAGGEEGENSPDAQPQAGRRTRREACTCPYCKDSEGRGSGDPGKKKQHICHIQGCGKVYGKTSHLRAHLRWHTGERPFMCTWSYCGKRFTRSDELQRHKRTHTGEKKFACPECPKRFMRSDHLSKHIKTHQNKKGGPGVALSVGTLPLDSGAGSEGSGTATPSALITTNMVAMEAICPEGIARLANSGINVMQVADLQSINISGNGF
# Outline: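 Endogenous Sp1 activity was gauged in human liver HepG2 cells bearing transfected reporter units under a cis-regulating promoter. After 24 h dosing, reporter mRNA was quantified by RT-PCR with capillary electrophoresis, and activity fitted bidirectionally versus DMSO.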
# [20] = ATG_SREBP_CIS: Attagene CIS-FACTORIAL HepG2 Assay for human Sterol Regulatory Element Binding (SREBP) (AID 2282962); conditions: HepG2 Attagene cis-factorial SREBP reporter, mRNA; actives raise or lower the signal
# Outline: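 Twenty-four hours after chemical dosing of transfected HepG2 cultures, reporter RNA was converted to cDNA, amplified, end-labelled with 6-FAM and resolved by capillary electrophoresis. Responses were fitted relative to DMSO.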
smiles,measurement,setting,value
C=CN1CCCCCC1=O,outcome,[1],inactive
same,outcome,[2],inactive
same,outcome,[3],inactive
same,outcome,[4],inactive
same,outcome,[5],inactive
same,outcome,[6],inactive
same,outcome,[7],inactive
same,outcome,[8],inactive
same,outcome,[9],inactive
same,outcome,[10],inactive
same,outcome,[11],inactive
same,outcome,[12],inactive
same,outcome,[13],inactive
same,outcome,[14],inactive
same,outcome,[15],inactive
same,outcome,[16],inactive
same,outcome,[17],inactive
same,outcome,[18],inactive
same,outcome,[19],inactive
same,outcome,[20],inactive
C/C=C(\C)C(=O)OCC/C=C\CC,outcome,[1],inactive
same,outcome,[2],inactive
same,outcome,[3],inactive
same,outcome,[4],inactive
same,outcome,[5],inactive
same,outcome,[6],inactive
same,outcome,[7],inactive
same,outcome,[8],inactive
same,outcome,[9],inactive
same,outcome,[10],inactive
same,outcome,[11],inactive
same,outcome,[12],inactive
same,outcome,[13],inactive
same,outcome,[14],inactive
same,outcome,[15],inactive
same,outcome,[16],inactive
same,outcome,[17],inactive
same,outcome,[18],inactive
same,outcome,[19],inactive
same,outcome,[20],inactive
CCCCCCOC(=O)CCCCCCCC(=O)OCCCCCC,outcome,[1],inactive
same,outcome,[2],inactive
same,outcome,[3],inactive
same,outcome,[4],inactive
same,outcome,[5],inactive
same,outcome,[6],inactive
same,outcome,[7],inactive
same,outcome,[8],inactive
same,outcome,[9],inactive
same,outcome,[10],inactive
same,outcome,[11],inactive
same,outcome,[12],inactive
same,outcome,[13],inactive
same,outcome,[14],inactive
same,outcome,[15],inactive
same,outcome,[16],inactive
same,AC50,[17],71.6 µM (active)
same,outcome,[18],inactive
same,outcome,[19],inactive
same,outcome,[20],inactive
O=C1NC(=O)[C@@H]2CC=CC[C@H]12,outcome,[1],inactive
same,outcome,[2],inactive
same,outcome,[3],inactive
same,outcome,[4],inactive
same,outcome,[5],inactive
same,outcome,[6],inactive
same,outcome,[7],inactive
same,outcome,[8],inactive
same,outcome,[9],inactive
same,outcome,[10],inactive
same,outcome,[11],inactive
same,outcome,[12],inactive
same,outcome,[13],inactive
same,outcome,[14],inactive
same,outcome,[15],inactive
same,outcome,[16],inactive
same,outcome,[17],inactive
same,outcome,[18],inactive
same,outcome,[19],inactive
same,outcome,[20],inactive
CC/C=C/CCO,outcome,[1],inactive
same,outcome,[2],inactive
same,outcome,[3],inactive
same,outcome,[4],inactive
same,outcome,[5],inactive
same,outcome,[6],inactive
same,outcome,[7],inactive
same,outcome,[8],inactive
same,outcome,[9],inactive
same,outcome,[10],inactive
same,outcome,[11],inactive
same,outcome,[12],inactive
same,outcome,[13],inactive
same,outcome,[14],inactive
same,outcome,[15],inactive
same,outcome,[16],inactive
same,AC50,[17],40.5 µM (active)
same,outcome,[18],inactive
same,outcome,[19],inactive
same,outcome,[20],inactive
NCc1ccccc1,outcome,[1],inactive
same,outcome,[2],inactive
same,outcome,[3],inactive
same,outcome,[4],inactive
same,outcome,[5],inactive
same,outcome,[6],inactive
same,outcome,[7],inactive
same,outcome,[8],inactive
same,outcome,[9],inactive
same,outcome,[10],inactive
same,outcome,[11],inactive
same,outcome,[12],inactive
same,outcome,[13],inactive
same,outcome,[14],inactive
same,outcome,[15],inactive
same,outcome,[16],inactive
same,outcome,[17],inactive
same,outcome,[18],inactive
same,outcome,[19],inactive
same,outcome,[20],inactive

# — PubChem BioAssay (EPA / NIEHS)
